What all share (test): protein-binding microarray (PBM); PBM: ~300 nM protein, 6 mM HEPES pH 7.8, 80 mM KCl, 0.5 mM EDTA, 0.5 mM EGTA, 6% glycerol, 35 ng/ul poly-dIdC, 1% milk, 1 h, room temperature; Ap Aiptasia and Nv Nematostella (sea anemones) / Co Capsaspora / Aq Amphimedon (sponge) / Dm Drosophila / Hu human; RHD is the Rel homology domain; high values mean tight binding
What all share (settings): dsDNA, one strand shown

One test has as its target T1, GST-Ap-NF-kB RHD (Exaiptasia pallida (Aiptasia), UniProt A0A913YAJ5 2-422).
T1 sequence: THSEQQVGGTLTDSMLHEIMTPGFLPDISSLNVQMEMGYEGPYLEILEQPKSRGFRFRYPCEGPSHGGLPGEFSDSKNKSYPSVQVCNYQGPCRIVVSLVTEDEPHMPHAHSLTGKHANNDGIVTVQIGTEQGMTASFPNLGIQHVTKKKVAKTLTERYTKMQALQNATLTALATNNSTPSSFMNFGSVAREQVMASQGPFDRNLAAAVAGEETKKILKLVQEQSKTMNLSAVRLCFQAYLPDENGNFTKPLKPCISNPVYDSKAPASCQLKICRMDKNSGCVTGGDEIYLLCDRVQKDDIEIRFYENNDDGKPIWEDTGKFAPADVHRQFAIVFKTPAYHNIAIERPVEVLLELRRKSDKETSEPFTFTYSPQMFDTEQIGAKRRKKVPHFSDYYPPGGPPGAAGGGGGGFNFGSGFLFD

Test [1] addresses T2, GST-Nv-NF-kB (Cys allele) (Nematostella vectensis, UniProt E5G601 2-411).
T2 sequence: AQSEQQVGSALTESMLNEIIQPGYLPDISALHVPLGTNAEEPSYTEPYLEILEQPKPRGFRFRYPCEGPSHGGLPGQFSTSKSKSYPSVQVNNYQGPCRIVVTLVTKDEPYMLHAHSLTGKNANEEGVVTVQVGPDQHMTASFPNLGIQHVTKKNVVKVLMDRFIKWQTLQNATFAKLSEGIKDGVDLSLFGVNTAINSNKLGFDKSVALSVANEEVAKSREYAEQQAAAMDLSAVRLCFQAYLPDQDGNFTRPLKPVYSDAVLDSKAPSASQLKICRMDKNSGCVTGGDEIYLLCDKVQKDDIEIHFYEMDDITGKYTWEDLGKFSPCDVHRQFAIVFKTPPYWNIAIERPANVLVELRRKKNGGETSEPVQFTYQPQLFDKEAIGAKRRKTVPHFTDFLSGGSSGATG

Test [2] has as its target T3, GST-Nv-NF-kB (Ser allele) (Nematostella vectensis, UniProt A7UNT2 2-411).
T3 sequence: T2 sequence with Q21R, C66S, S207N, E215Q, V217A, E225K, A268E, D399E

The target in another test is T4, GST-Co-NF-kB (Capsaspora owczarzaki, UniProt F1ARL5 200-546).
T4 sequence: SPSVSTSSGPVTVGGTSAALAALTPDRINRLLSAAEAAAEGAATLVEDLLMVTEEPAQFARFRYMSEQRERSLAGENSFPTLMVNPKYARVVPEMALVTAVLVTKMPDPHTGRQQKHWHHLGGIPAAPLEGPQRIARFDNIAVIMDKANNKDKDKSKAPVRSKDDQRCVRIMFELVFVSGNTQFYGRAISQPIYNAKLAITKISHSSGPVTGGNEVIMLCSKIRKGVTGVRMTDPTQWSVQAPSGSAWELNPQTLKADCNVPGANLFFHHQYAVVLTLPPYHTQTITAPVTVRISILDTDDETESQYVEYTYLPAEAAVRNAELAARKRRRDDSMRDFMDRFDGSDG

The target of the next test is T5, GST-Dm-Relish (Drosophila melanogaster, UniProt Q94527 99-473).
T5 sequence: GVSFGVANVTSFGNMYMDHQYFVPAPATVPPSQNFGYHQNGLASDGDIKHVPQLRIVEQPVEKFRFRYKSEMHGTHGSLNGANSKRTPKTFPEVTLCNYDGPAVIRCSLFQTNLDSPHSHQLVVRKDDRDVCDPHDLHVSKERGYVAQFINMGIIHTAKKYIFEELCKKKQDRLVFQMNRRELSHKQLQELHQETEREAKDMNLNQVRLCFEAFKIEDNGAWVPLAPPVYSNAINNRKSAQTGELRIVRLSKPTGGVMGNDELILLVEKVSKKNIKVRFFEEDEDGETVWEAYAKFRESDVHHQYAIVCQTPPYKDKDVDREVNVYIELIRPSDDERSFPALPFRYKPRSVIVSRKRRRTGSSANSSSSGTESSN

Another test addresses T6, GST-Aq-NF-kB (Amphimedon queenslandica, UniProt A9Y5G7 2-389).
T6 sequence: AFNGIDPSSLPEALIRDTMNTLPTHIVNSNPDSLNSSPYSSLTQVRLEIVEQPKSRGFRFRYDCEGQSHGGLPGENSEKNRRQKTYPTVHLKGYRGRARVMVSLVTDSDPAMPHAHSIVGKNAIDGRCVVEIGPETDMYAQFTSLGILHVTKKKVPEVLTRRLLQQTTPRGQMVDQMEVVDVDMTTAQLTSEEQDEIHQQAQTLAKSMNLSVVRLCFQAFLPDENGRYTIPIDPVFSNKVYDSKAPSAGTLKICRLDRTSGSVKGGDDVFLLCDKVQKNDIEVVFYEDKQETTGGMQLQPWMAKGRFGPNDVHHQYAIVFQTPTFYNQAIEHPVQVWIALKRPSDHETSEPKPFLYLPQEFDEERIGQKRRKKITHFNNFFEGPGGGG

The target of the next test is GST-Hu-p50 (Homo sapiens, UniProt P19838 7-356).
Sequence of GST-Hu-p50 (P19838 7-356): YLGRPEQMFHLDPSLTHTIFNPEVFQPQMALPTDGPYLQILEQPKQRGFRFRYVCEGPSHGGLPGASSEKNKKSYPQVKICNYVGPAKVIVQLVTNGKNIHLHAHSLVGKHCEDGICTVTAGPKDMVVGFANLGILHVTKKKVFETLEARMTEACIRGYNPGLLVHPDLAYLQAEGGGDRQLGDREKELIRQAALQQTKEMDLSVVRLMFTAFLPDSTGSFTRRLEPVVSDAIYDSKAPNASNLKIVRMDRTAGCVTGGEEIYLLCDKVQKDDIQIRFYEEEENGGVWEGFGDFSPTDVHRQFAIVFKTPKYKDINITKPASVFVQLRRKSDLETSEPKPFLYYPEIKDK

This passage reports binding signal results from article PMC5700166.

Changes are numbered by the printed parent chain.

For “CCGATTAACATCAAAATTTCCCATGATGTTAATCGGGTCTTGATTCGCTTGACGCTGCTG”, the binding signal stood at 3.99 z-score with GST-Ap-NF-kB RHD; 6.36 z-score in test [1]; 6.16 z-score in test [2]; 5.2 z-score in the test with GST-Co-NF-kB; 4.56 z-score with GST-Dm-Relish; 5.77 z-score with GST-Aq-NF-kB. Further, the binding signal with GST-Hu-p50 came out at 4.79 z-score.
Turning to “CCGATTAACATCACTGGATTCCCTGATGTTAATCGGGTCTTGATTCGCTTGACGCTGCTG”, the binding signal was 3.07 z-score with GST-Ap-NF-kB RHD; 2.76 z-score in test [1]; 3.56 z-score in test [2]; 2.61 z-score in the test with GST-Co-NF-kB; 4.48 z-score with GST-Dm-Relish; 2.82 z-score with GST-Aq-NF-kB. The sequence also had a binding signal in the test with GST-Hu-p50 of 1.36 z-score.
Take “CCGATTAACATCAGGGATCCCCCTGATGTTAATCGGGTCTTGATTCGCTTGACGCTGCTG”: the binding signal with GST-Ap-NF-kB RHD was found to be 12 z-score; in test [1] it was 10.2 z-score; in test [2], 9.22 z-score; with GST-Co-NF-kB, 5.15 z-score; in the test with GST-Dm-Relish, 11.1 z-score; in the test with GST-Aq-NF-kB, 10.3 z-score. The sequence also registered a binding signal with GST-Hu-p50 of 6.45 z-score.
With “CCGATTAACATCAATTTCCCCCCTGATGTTAATCGGGTCTTGATTCGCTTGACGCTGCTG”, the binding signal amounted to 7.89 z-score with GST-Ap-NF-kB RHD; 7.68 z-score in test [1]; 8.79 z-score in test [2]; 11.5 z-score in the test with GST-Co-NF-kB; 6.02 z-score in the test with GST-Dm-Relish; 6.64 z-score with GST-Aq-NF-kB. In addition, the binding signal with GST-Hu-p50 came to 6.75 z-score.
“CCGATTAACATCACTATACCCCCTGATGTTAATCGGGTCTTGATTCGCTTGACGCTGCTG”: the binding signal in the test with GST-Ap-NF-kB RHD came to 4.71 z-score; in test [1], 2.52 z-score; in test [2], 3.85 z-score; with GST-Co-NF-kB, 4.36 z-score; with GST-Dm-Relish it was 2.21 z-score; with GST-Aq-NF-kB, 2.68 z-score. Besides, in the test with GST-Hu-p50, the binding signal came out at 3.41 z-score.
As to “CCGATTAACATCAAAAGAACCCCTGATGTTAATCGGGTCTTGATTCGCTTGACGCTGCTG”, the binding signal with GST-Ap-NF-kB RHD turned out to be 4.18 z-score; in test [1], 3.46 z-score; in test [2] it was 3.14 z-score; with GST-Co-NF-kB, 2.76 z-score; with GST-Dm-Relish it was 5.45 z-score; in the test with GST-Aq-NF-kB it was 4.8 z-score. In the test with GST-Hu-p50, this sequence showed a binding signal of 4.47 z-score.
With “CCGATTAACATCAAATAATACCCTGATGTTAATCGGGTCTTGATTCGCTTGACGCTGCTG”, the binding signal with GST-Ap-NF-kB RHD came to 3.69 z-score; in test [1], 5.65 z-score; in test [2], 5.61 z-score; with GST-Co-NF-kB, 1.91 z-score; with GST-Dm-Relish it was 3.33 z-score; with GST-Aq-NF-kB, 6.24 z-score. This sequence also had a binding signal in the test with GST-Hu-p50 of 4.35 z-score.
Regarding “CCGATTAACATCAGGGGGGTGGATGATGTTAATCGGGTCTTGATTCGCTTGACGCTGCTG”, the binding signal with GST-Ap-NF-kB RHD was found to be 4.23 z-score; in test [1], 3.15 z-score; in test [2], 4.75 z-score; with GST-Co-NF-kB it was 3.78 z-score; with GST-Dm-Relish it was 3.78 z-score; with GST-Aq-NF-kB, 4.03 z-score. The same sequence came in with a binding signal in the test with GST-Hu-p50 of 4.19 z-score.
Take “CCGATTAACATCAAAATTCCCAGTGATGTTAATCGGGTCTTGATTCGCTTGACGCTGCTG”: the binding signal in the test with GST-Ap-NF-kB RHD was 3.76 z-score; in test [1], 5.07 z-score; in test [2], 4.98 z-score; with GST-Co-NF-kB, 4.87 z-score; with GST-Dm-Relish it was 5.12 z-score; with GST-Aq-NF-kB, 4.23 z-score. In addition, the binding signal in the test with GST-Hu-p50 worked out at 4.24 z-score.
As for “CCGATTAACATCAAAATTCCCCATGATGTTAATCGGGTCTTGATTCGCTTGACGCTGCTG”, the binding signal with GST-Ap-NF-kB RHD came to 8.8 z-score; in test [1] it was 9.9 z-score; in test [2], 10.5 z-score; with GST-Co-NF-kB, 7.72 z-score; with GST-Dm-Relish, 7.31 z-score; with GST-Aq-NF-kB, 7.95 z-score. The sequence further gave a binding signal in the test with GST-Hu-p50 of 6.99 z-score.
With “CCGATTAACATCAGGACTTCCCCTGATGTTAATCGGGTCTTGATTCGCTTGACGCTGCTG”, the binding signal with GST-Ap-NF-kB RHD came to 10.1 z-score; in test [1], 10.5 z-score; in test [2], 9.94 z-score; with GST-Co-NF-kB, 4.57 z-score; with GST-Dm-Relish, 9.98 z-score; with GST-Aq-NF-kB, 10.4 z-score. The sequence further showed a binding signal in the test with GST-Hu-p50 of 6.36 z-score.
As to “CCGATTAACATCACGGGGATTTCTGATGTTAATCGGGTCTTGATTCGCTTGACGCTGCTG”, the binding signal with GST-Ap-NF-kB RHD came to 9.25 z-score; in test [1], 9.87 z-score; in test [2] it was 10.8 z-score; with GST-Co-NF-kB, 5.27 z-score; in the test with GST-Dm-Relish, 9.88 z-score; in the test with GST-Aq-NF-kB it was 7.52 z-score. The same sequence came in with a binding signal with GST-Hu-p50 of 7.58 z-score.
